# Laboratory results as given in PubChem BioAssay (NCATS).
# Inconclusive results are not listed. Where a call stands in place of a potency, no number is given. The source made the active and inactive calls. Calls come from the whole dose curve; as a rule, active = well fitted inhibition curve with a large enough effect; inconclusive = small, poorly fitted or top-dose-only effect; inactive = flat fitted curve, though single readings scatter.
# Tests used:
# Assay in all cases: qHTS profiling for inhibitors of Plasmodium falciparum proliferation (AID 504749); note: nearly all actives have a fitted effect of over 60% in size
# Details in all cases: P. falciparum in erythrocytes, SYBR Green DNA, 72 h; series mostly up to 28.7 µM
# DIV30 = system: DIV30
# Summary of the method: (§1)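 Three-day growth assay of blood-stage parasites in erythrocytes (0.3% parasitemia, 2.5% hematocrit) at 37 C, 5% CO2, quantified by SYBR Green DNA staining after overnight detergent lysis.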
# Dd2 = system: Dd2
# Summary of the method: as §1
# FAB9 = system: FAB9
# Summary of the method: as §1
# HB3 = system: HB3
# Summary of the method: as §1
# ICS = system: ICS
# Summary of the method: as §1
# JCK = system: JCK
# Summary of the method: as §1
# GB4 = system: GB4
# Summary of the method: as §1
# N140 = system: N140
# Summary of the method: as §1
# P93_24 = system: P93_24
# Summary of the method: as §1
# ECU = system: ECU
# Summary of the method: as §1
# Potency is the fitted concentration of half-maximal effect.
Structure (SMILES),outcome (DIV30),Potency (Dd2),Potency (FAB9),Potency (HB3),Potency (ICS),Potency (JCK),Potency (GB4),Potency (N140),Potency (P93_24),Potency (ECU)
CC(=O)N(CC(O)CO)c1c(I)c(C(=O)NCC(O)CO)c(I)c(C(=O)NCC(O)CO)c1I (centres undefined),inactive,inactive,inactive,10 µM (active),7.08 µM (active),inactive,–,–,–,–
Cc1c(NC(C)C)c(=O)n(-c2ccccc2)n1C,inactive,inactive,inactive,inactive,–,inactive,inactive,inactive,inactive,–
COc1ccc(Cc2cnc(N)nc2N)cc1OC,inactive,inactive,7.94 µM (active),–,inactive,inactive,2.39 µM (active),inactive,inactive,3.98 µM (active)
O=C1c2ccccc2C(=O)C1c1ccc(Br)cc1,inactive,11.2 µM (active),inactive,inactive,11.2 µM (active),inactive,9.53 µM (active),inactive,–,–
Cc1ccc(S(=O)(=O)NC(=O)NC2CCCCC2)cc1,inactive,–,inactive,inactive,inactive,inactive,inactive,inactive,inactive,inactive
CCCCCC(C)N (centres undefined),inactive,11.2 µM (active),inactive,–,5.01 µM (active),inactive,inactive,–,–,–
Cc1cc(OI)c(C(C)C)cc1-c1cc(C(C)C)c(OI)cc1C,–,10 µM (active),inactive,–,–,inactive,13.5 µM (active),12.6 µM (active),–,–
CC(CN(C)C)C(C)(O)Cc1ccc(Cl)cc1 (centres undefined),–,7.94 µM (active),inactive,inactive,–,inactive,6.75 µM (active),–,–,–
COC(=O)c1ccccc1C(=O)c1ccc(OCCN2CCCCC2)cc1,inactive,–,inactive,inactive,inactive,inactive,inactive,inactive,inactive,inactive
Cc1cc(O)cc(C)c1Cl,–,–,inactive,–,3.55 µM (active),–,–,–,–,–
O=C(O)Cn1c(C(=O)Nc2nc(-c3ccccc3Cl)cs2)cc2ccccc21,inactive,inactive,inactive,inactive,–,inactive,inactive,inactive,inactive,inactive
CN1C[C@@H]2C[C@H]1CN2c1cc2c(cc1F)c(=O)c(C(=O)O)cn2C1CC1,–,1.41 µM (active),inactive,inactive,–,inactive,–,–,1.58 µM (active),–
NC(=O)c1ccc([N+](=O)[O-])cc1Cl,inactive,inactive,inactive,12.6 µM (active),4.47 µM (active),inactive,–,–,–,–
O=C(O)c1cc(=O)c2ccccc2o1,inactive,inactive,inactive,inactive,inactive,inactive,–,inactive,inactive,inactive
NCc1ccc(S(N)(=O)=O)cc1,inactive,inactive,inactive,3.98 µM (active),2.51 µM (active),inactive,–,inactive,–,inactive
CCCCCCCCCCOc1cc2c(=O)c(C(=O)OCC)c[nH]c2cc1OCC,–,0.0028 µM (active),0.005 µM (active),0.002 µM (active),0.0032 µM (active),0.0355 µM (active),0.0021 µM (active),0.0022 µM (active),0.0032 µM (active),0.0028 µM (active)
CCCNC(C)(C)COC(=O)c1ccccc1,inactive,inactive,inactive,inactive,inactive,inactive,–,inactive,inactive,inactive
COc1ccccc1Oc1c(NS(=O)(=O)c2ccc(C(C)(C)C)cc2)nc(-c2ncccn2)nc1OCCO,inactive,inactive,inactive,inactive,–,inactive,inactive,inactive,inactive,inactive
Nc1c2c(nc3c1CCC3)CCCC2,–,12.6 µM (active),–,10 µM (active),12.6 µM (active),–,16.9 µM (active),–,–,–
CC(=O)N[C@@H](Cc1ccc(O)cc1)C(=O)O,–,inactive,inactive,inactive,inactive,inactive,inactive,inactive,inactive,inactive
CCCCCCCCCCC(CO)CCCCCCCC (centres undefined),inactive,inactive,inactive,inactive,8.91 µM (active),inactive,–,inactive,–,inactive
O=C1CC[C@@H](C(=O)O)N1,inactive,inactive,inactive,inactive,–,inactive,–,inactive,–,inactive
O=C1C(c2[nH]c3ccccc3c2O)=Nc2ccccc21,–,inactive,inactive,–,–,inactive,–,–,–,–
Cc1[nH]c(C)c(Cl)c(=O)c1Cl,inactive,inactive,inactive,inactive,–,inactive,–,inactive,inactive,inactive
CCN1CC(CCN2CCOCC2)C(c2ccccc2)(c2ccccc2)C1=O (centres undefined),inactive,12.6 µM (active),inactive,inactive,–,inactive,–,–,–,–
CCN(CC)CCOC(=O)C(c1ccccc1)c1ccccc1,inactive,–,inactive,inactive,–,inactive,–,inactive,inactive,inactive
N[C@@H](Cc1ccc(O)cc1)C(=O)O,–,inactive,inactive,inactive,inactive,inactive,inactive,inactive,inactive,inactive
CC(=O)OC[C@H]1O[C@@](COC(C)=O)(O[C@H]2O[C@H](COC(C)=O)[C@@H](OC(C)=O)[C@H](OC(C)=O)[C@H]2OC(C)=O)[C@@H](OC(C)=O)[C@@H]1OC(C)=O,inactive,inactive,inactive,inactive,inactive,inactive,inactive,–,–,–
O=C(c1ccccc1)C(O)c1ccccc1 (centres undefined),inactive,inactive,inactive,inactive,inactive,inactive,–,inactive,inactive,inactive
Cc1cc(-n2nc3ccc(Cl)cc3n2)c(O)c(C(C)(C)C)c1,inactive,inactive,inactive,inactive,inactive,inactive,inactive,–,–,–
